We go through 40 compounds from PubChem BioAssay (NCATS).

Records with an inconclusive call do not appear. Values without a mark were called inactive. Calls of active or inactive are those of the source. Calls follow the shape of the dose curve; as a rule, active = well fitted cell-killing curve with a large enough effect; inconclusive = small, poorly fitted or top-dose-only effect, or effect the other way; inactive = no such curve, though single readings can be large or run the other way.
Potency is read from the fitted curve at half-maximal effect.

This test can be described thus: Quantitative High-Throughput drug screen in 47 multiple myeloma cell lines against the NCATS MIPE library collection: MM1S_ATCC cell viability assay (AID 1918980). Also: nearly all actives have a fitted effect of over 45% in size. As to conditions: MM1S myeloma viability, CellTiter-Glo ATP luminescence, 48 h; series mostly up to 45.8 µM; viability (% of control): at the top concentration. The source says:
PI: Beverly A. Mock Ph.D.
Laboratory of Cancer Biology and Genetics,
Center for Cancer Research, National Cancer Institute,
National Institute of Health, Bethesda, Maryland
Drug resistance and disease progression are common in multiple myeloma (MM) patients, underscoring the need for new therapeutic combinations. […] We hypothesized that effective combinations would reduce MYC expression and enhance p16 activity. […] These preclinical data identify potentially useful drug combinations for evaluation in drug-resistant MM and reveal potential mechanisms of combined drug sensitivity.
Described herein is the primary MIPE qHTS used to cherrypick compounds. Validated compounds were then further tested for potential synergistic activiy.
[1] Peat TJ, Gaikwad SM, Dubois W, Gyabaah-Kessie N, Zhang S, Gorjifard S, Phyo Z, Andres M, Hughitt VK, Simpson RM, Miller MA, Girvin AT, Taylor A, Williams D, D'Antonio N, Zhang Y, Rajagopalan A, Flietner E, Wilson K, Zhang X, Shinn P, Klumpp-Thomas C, McKnight C, Itkin Z, Chen L, Kazandijian D, Zhang J, Michalowski AM, Simmons JK, Keats J, Thomas CJ, Mock BA. Drug combinations identified by high-throughput screening promote cell cycle transition and upregulate Smad pathways in myeloma. Cancer Lett. 2023 Aug 1;568:216284. doi: 10.1016/j.canlet.2023.216284. Epub 2023 Jun 24. PMID: 37356470; PMCID: PMC10408729.
SEQUENCE No. (e.g., 1, 2, 3, etc.); […] (e.g., Cells, Incubation, Reagent, etc.); VALUE and DESCRIPTION.
1; Cells; 5 uL; white, solid bottom 1536-well Greiner assay plate.
2; Compounds; 23 nL; Kalypsis pin tool (Wako USA) equipped with a 1536-well pin head to transfer to the assay plates.
3; Incubation; 48 hours; 37C incubation.
4; Reagent;5uL; CellTiter Glo (Promega).
5; Detector; 425V; Luminescence; Viewlux PerkinElmer.
NOTES (numbers refer to Sequence numbers above)
1. The cell-based screening methods employed in this study were like those previously published. Briefly, the corresponding myeloma cell lines were screened in 1,536-well plates with 500 cells, 5-uL per well for inhibition of cell viability (assessed by measuring ATP levels with CellTiterGlo).
2. NCATS MIPE 4.0 library of approved and investigational drugs were added using the Kalypsis pin tool. Wells treated with DMSO only for 100% viability and media only for 0% viability were used as controls.
3. The assay plates were covered and incubated for 48 hours in a 37C, 5% CO2 incubator with controlled humidity.
4. After 48 hours, CellTilter-GloTM luminescent substrate mix (Promega) reagent was added to the assay plate and plates we incubated for 5 min at room temperature.
5. Signal was measured as median relative luminescence units on a ViewLux (PerkinElmer) multiplate reader.
[1] Heske CM, Davis MI, Baumgart JT, Wilson K, Gormally MV, Chen L, Zhang X, Ceribelli M, Duveau DY, Guha R, Ferrer M, Arnaldez FI, Ji J, Tran HL, Zhang Y, Mendoza A, Helman LJ, Thomas CJ. Matrix Screen Identifies Synergistic Combination of PARP Inhibitors and Nicotinamide Phosphoribosyltransferase (NAMPT) Inhibitors in Ewing Sarcoma. Clin Cancer Res. 2017 Dec 1;23(23):7301-7311. doi: 10.1158/1078-0432.CCR-17-1121. Epub 2017 Sep 12. PMID: 28899971; PMCID: PMC6636827.
Turning to `O=c1cccc2n1CC1CNC[C@H]2C1`, the Potency is 10.5 µM (active).

In the case of `C[C@H]1CCCC=CC2C[C@H](O)C[C@@H]2[C@H](O)C=CC(=O)O1` (stereo not given in full), the “viability (% of control)” value was 2.16%.

Consider `CN(C)[C@@H]1C(=O)C(C(N)=O)=C(O)[C@@]2(O)C(=O)C3=C(O)c4c(O)cccc4[C@@](C)(O)[C@H]3[C@H](O)[C@@H]12`, for which the Potency was 5.9 µM (active).

As for `O=c1[nH]c2ccccc2n1C1CCN(Cc2ccc(-c3[nH]c4cc5ncnc5cc4nc3-c3ccccc3)cc2)CC1`, the Potency was 18.7 µM (active).

Turning to `COc1ccc(N(C(=O)Oc2c(C)cccc2C)c2ccnc(Nc3ccc(N4CCN(C)CC4)cc3)n2)c(OC)c1`, the Potency was 4.69 µM (active).

For `C1=C2CCCN[C@H]2[C@@H]2C[C@H]1[C@@H]1CCCCN1C2`, the “viability (% of control)” value is 121%.

As for `CC[C@@]1(O)C(=O)OCc2c1cc1n(c2=O)Cc2cc3ccccc3nc2-1`, the Potency is 0.0235 µM (active).

Take `CSCC[C@@H](NC(=O)[C@@H](Cc1ccccc1)NC(=O)CNC(=O)CNC(=O)[C@@H](N)Cc1ccc(O)cc1)C(=O)O`: the “viability (% of control)” value was 96.9%.

For `COCC1(CO)C(=O)C2CCN1CC2` (stereo not given), the Potency was 0.264 µM (active).

Regarding `COc1ccc(C(=O)c2c(C)n(CCN3CCOCC3)c3cc(I)ccc23)cc1`, the “viability (% of control)” value was 96%.

As for `Cc1ccccc1-n1c(Cn2cnc3c(N)ncnc32)nc2cccc(C)c2c1=O`, the Potency was 0.526 µM (active).

In the case of `CC(=O)O[C@@]12CO[C@H]1C[C@H](O)[C@@]1(C)C(=O)[C@H](O)C3=C(C)[C@@H](O)C[C@@](O)([C@@H](OC(=O)c4ccccc4)[C@@H]21)C3(C)C`, the Potency is 10.5 µM (active).

`CC[C@@H]1[C@@H](C)O[C@@](O)([C@@H](C)[C@H](O)[C@H](C)[C@H]2OC(=O)C=CC=C[C@@H](C)[C@@H]([C@@H](C)[C@@H](O)[C@H](C)[C@@]3(O)C[C@H](O[C@H]4C[C@H](O)[C@H](O)[C@H](C)O4)[C@H](CC)[C@@H](C)O3)OC(=O)C=CC=C[C@@H]2C)C[C@H]1O[C@H]1C[C@H](O)[C@H](O)[C@H](C)O1`: the Potency is 0.469 µM (active).

Turning to `O=C(Nc1ccncc1)C(=O)c1cn(Cc2ccc(Cl)cc2)c2ccccc12`, the Potency was 0.264 µM (active).

As to `O=C(Oc1ccc([N+](=O)[O-])cc1)N1CCN(Cc2cccc(Oc3ccccc3)c2)CC1`, the Potency was 11.8 µM (active).

Take `CC(C)N[C@@H]1CCn2c(=O)[nH]c3cccc(c32)[C@@H]1O`: the Potency is 0.372 µM (active).

`C=C[C@@H]1CN2CCC1C[C@@H]2[C@@H](O)c1ccnc2ccccc12` (stereo not given in full): the Potency was 13.2 µM (active).

In the case of `CCN1CCN(C(=O)Cc2ccc(Nc3ncc(F)c(Nc4ccc(C(=O)Nc5ccccc5Cl)cc4)n3)cc2)CC1`, the Potency was 5.9 µM (active).

For the compound `Clc1ccccc1C(c1ccccc1)(c1ccccc1)n1cccn1`, the Potency was 0.469 µM (active).

With `CCNC(=O)CC1N=C(c2ccc(Cl)cc2)c2cc(OC)ccc2-n2c(C)nnc21` (stereo not given), the Potency was 11.8 µM (active).

Regarding `COc1cc([C@@H]2c3cc4c(cc3[C@@H](O)C3COC(=O)C32)OCO4)cc(OC)c1O` (stereo not given in full), the Potency was 0.187 µM (active).

Turning to `CN1[C@H]2CC(O)C[C@H]1[C@H]1O[C@H]12` (stereo not given in full), the Potency is 18.7 µM (active).

On to `CCN1C[C@]2(OC(=O)c3ccccc3NC(C)=O)CC[C@H](OC)[C@@]34[C@H]5CC6[C@@H](OC)C[C@](O)(C(C[C@@H]23)[C@@H]14)[C@@]5(O)[C@@H]6OC`, for which the “viability (% of control)” value was 146%.

Regarding `CCCC[N+]1(C)[C@H]2CC(OC(=O)[C@H](CO)c3ccccc3)C[C@H]1[C@H]1O[C@H]12` (stereo not given in full), the “viability (% of control)” value is 136%.

With `NC1CC1c1ccccc1` (stereo not given), the “viability (% of control)” value is 130%.

As to `C[C@]12CC[C@H]3[C@@H](CCC4=CC(=O)CC[C@@]43C)[C@H]1CC[C@H]2O`, the “viability (% of control)” value was 119%.

`COC1=C[C@@H]2[C@@H]3Cc4ccc(OC)c(O)c4[C@]2(CCN3C)CC1=O`: the Potency was 1.66 µM (active).

With `Oc1ccc2c3c1O[C@H]1c4[nH]c5c(c4C[C@@]4(O)[C@@H](C2)N(CC2CC2)CC[C@]314)C[C@@]1(O)[C@H]2Cc3ccc(O)c4c3[C@@]1(CCN2CC1CC1)[C@H]5O4`, the “viability (% of control)” value was 133%.

For `COC(=O)[C@@H](N)CCCN=C(N)N[N+](=O)[O-]`, the “viability (% of control)” value is 111%.

Take `CCCCCC[C@H]1C(=O)O[C@H](C)[C@H](NC(=O)c2cccc(NC=O)c2O)C(=O)O[C@@H](C)[C@@H]1OC(=O)CC(C)C`: the Potency was 4.69 µM (active).

Regarding `CO[C@H]1CCC(O[C@H]2C[C@H]([C@]3(C)CC[C@]4(C[C@H](O)[C@@H](C)[C@@H]([C@@H](C)C=C(C)C(=O)[C@H](C)C[C@H](C)C(=O)O)O4)O3)O[C@]3(O[C@@H]([C@H]4O[C@@](O)(CO)[C@H](C)C[C@H]4C)C[C@H]3C)[C@H]2C)O[C@H]1C` (stereo not given in full), the Potency is 0.296 µM (active).

On to `CC(C)[C@]12O[C@@H]1[C@@H]1O[C@]13[C@]1(O[C@H]1C[C@@H]1C4=C(CC[C@@]13C)C(=O)OC4)[C@H]2O`, for which the “viability (% of control)” value is 1.93%.

As for `O=[N+]([O-])c1ncc[nH]1`, the “viability (% of control)” value was 107%.

`O=S(=O)(CC1CS1)c1ccc(Oc2ccccc2)cc1` (stereo not given): the Potency was 14.8 µM (active).

With `C[C@]12CC[C@@H]3[C@@H](CCC4=CC(=O)CC[C@@H]43)[C@@H]1CC[C@@H]2OC(=O)CCc1ccccc1`, the “viability (% of control)” value was 100%.

`C[C@@H]1[C@H](O)[C@@H](C)C=CC=CCCC=CC=CC=CC=C[C@H](O[C@H]2O[C@@H](C)[C@H](O)[C@@H](N)[C@@H]2O)CC2O[C@](O)(C[C@@H](O)[C@H](O)CC[C@@H](O)C[C@@H](O)C[C@@H](O)CC(=O)O[C@H]1C)C[C@H](O)[C@H]2C(=O)O`: the “viability (% of control)” value is 129%.

Take `CC=C(C)C(=O)N[C@@H](c1ccccc1)[C@@H](O)C(=O)O[C@H]1C[C@@]2(O)[C@@H](OC(=O)c3ccccc3)[C@@H]3[C@]4(OC(C)=O)CO[C@@H]4C[C@H](O)[C@@]3(C)C(=O)[C@H](OC(C)=O)C(=C1C)C2(C)C`: the “viability (% of control)” value is 64.9%.

Regarding `COC1=CC(C)=C[C@@H](C)[C@@H](O)[C@@H](C)CC(C)=CC=C[C@H](OC)[C@H]([C@@H](C)[C@@H](O)[C@H](C)[C@@]2(O)C[C@@H](O)[C@H](C)[C@@H](C(C)C)O2)OC1=O`, the Potency is 1.48 µM (active).

Turning to `Cc1c(C(=O)Nc2cccc(C(F)(F)F)c2)cc(-c2ccccc2)n1CCCN1CCOCC1`, the Potency was 20.9 µM (active).

Regarding `CC1(N2CCC(n3c([C@@H]4CCCNC4)nc4ccccc43)CC2)CCCCCCC1`, the Potency was 4.69 µM (active).
